The source of these data is PubChem BioAssay (NCATS).

Structures are written as SMILES. Records with an inconclusive call do not appear. Unmarked numbers belong to inactive results. Calls come from the whole dose curve; as a rule, active = well fitted inhibition curve with a large enough effect; inconclusive = small, poorly fitted or top-dose-only effect; inactive = flat fitted curve, though single readings scatter.
% is set by controls: 0 for no effect and ±100 for the full control effect.

Chain of Calcium and integrin-binding protein 1 (Homo sapiens) (Q99828 whole entry, looked up): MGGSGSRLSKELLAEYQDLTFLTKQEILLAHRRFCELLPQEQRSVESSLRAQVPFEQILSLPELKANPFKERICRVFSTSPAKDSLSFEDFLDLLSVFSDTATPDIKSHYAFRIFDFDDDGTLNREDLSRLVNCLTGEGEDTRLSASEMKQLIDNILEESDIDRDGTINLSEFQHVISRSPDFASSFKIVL

The experiment concerns the target Calcium and integrin-binding protein 1 (Homo sapiens) (UniProt Q99828). Briefly: Primary qHTS for Identification of Calcium Integrin Binding Protein 1 (CIB1) Competitor (AID 1508620).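 Note: GST tagged CIB1 binding a fluorescein labelled alphaIIb integrin peptide tracer; top concentration of the series differs between compounds.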 The settings on record: CIB1-GST / FITC-alphaIIb peptide fluorescence polarization; series mostly up to 114 µM; activity change, negative = inhibition: at the top concentration. The method in brief:
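CIB1-GST (1 uM final) and compound incubated 15 min at room temperature before adding FITC-alphaIIb peptide tracer (100 nM final). Competition for binding read by fluorescence polarization (ex 480, em 540) after another 15 min at room temperature.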
Background: qHTS replaces the single test concentration by a dilution series.
On to `COc1ccc(C2=N[C@@H](c3ccc(Cl)cc3)[C@@H](c3ccc(Cl)cc3)N2C(=O)N2CCNC(=O)C2)c(OC(C)C)c1`, for which the “activity change, negative = inhibition” value is -10.8%.
To `O=C(NCC(O)CO)c1ccncc1Nc1ccc(I)cc1F` (stereo not drawn) belongs 1.11%; to `C/C=C/C=C/C(O)=C1\C(=O)[C@]2(C)C3C(C(=O)CC/C=C/C)=C(O)C4(C)C1[C@]1(C)O[C@@]4(O)[C@@]3(C)O[C@@]12O`, -0.588% [at 57.7 µM].
As to `O=C(/C=C/c1ccc(O)cc1)N[C@@H](Cc1ccc(O)cc1)C(=O)O`, the “activity change, negative = inhibition” value was -0.539% [at 57.7 µM].
To `COc1cc([C@H]2c3cc(O)c(OC)cc3C[C@@H](CO[C@@H]3O[C@H](CO)[C@@H](O)[C@H](O)[C@H]3O)[C@@H]2CO)ccc1O` belongs 0.877% [at 57.7 µM]; to `COc1cc2ncnc(N3CCC(Oc4cnc5ccccc5n4)C3)c2cc1OC` (stereo not drawn), -3.07%.
Then `CN(c1ccccc1CNc1nc(Nc2ccc3c(c2)CC(=O)N3)ncc1C(F)(F)F)S(C)(=O)=O`, with 1.35%.
Then `N#Cc1ccc(-c2cnc3[nH]cc(NC(=O)c4cccnc4)c3c2)cc1`, with -8.36%.
Consider `CC1(C)CC[C@]2(C(=O)O)CC[C@]3(C)C(=CCC4[C@@]5(C)CC[C@H](O[C@@H]6O[C@H](C(=O)O)[C@@H](O[C@@H]7OC[C@@H](O)[C@H](O)[C@H]7O)[C@H](O)[C@H]6O)C(C)(C)C5CC[C@]43C)C2C1O` (stereo partly drawn), for which the “activity change, negative = inhibition” value is -4.31% [at 30.2 µM].
Take `C=C[C@H]1[C@H](O[C@@H]2O[C@H](CO)[C@@H](O)[C@H](O)[C@H]2O)OC=C(C(=O)OC)[C@H]1C/C=C(/C=O)[C@@H]1C(C(=O)OC)=CO[C@@H](O[C@@H]2O[C@H](CO)[C@@H](O)[C@H](O)[C@H]2O)[C@@H]1C=C`: the “activity change, negative = inhibition” value was 3.41% [at 30.2 µM].
To `CC(=O)O[C@@H]1[C@@H](O)[C@H](O[C@H]2CC[C@]34C[C@]35CC[C@]3(C)[C@@H]([C@@]6(C)CC[C@@H](C(C)(C)O)O6)[C@@H](O)C[C@@]3(C)[C@@H]5C[C@H](O[C@@H]3O[C@H](CO)[C@@H](O)[C@H](O)[C@H]3O)[C@H]4C2(C)C)OC[C@H]1O` belongs -9.24%.
Turning to `COc1cc2nc(N3CCCC3)nc(NCCCCCN3CCCC3)c2cc1OC`, the “activity change, negative = inhibition” value was 14.9%.
To `CO[C@H]1/C=C\O[C@@]2(C)Oc3c(C)c(O)c4c(O)c(c5c(nc6cc(C)ccn65)c4c3C2=O)NC(=O)/C(C)=C\C=C/[C@H](C)[C@H](O)[C@@H](C)[C@@H](O)[C@@H](C)[C@H](OC(C)=O)[C@@H]1C` belongs -6.92%.
To `C=C1C(=O)OC2CC(C)=C(C(C)CCCO)C(O)C12` (stereo not drawn) belongs -15.4%; to `CC(C)C(=O)OC[C@H]1O[C@H](O[C@H]2O[C@H](CO)[C@@H](O)[C@H](O)[C@H]2O)[C@H](O)[C@@H](O)[C@@H]1O`, 0.761% [at 57.7 µM]; to `Cc1nc2sc(C(=O)NCc3ccncc3)c(N)c2c(C)c1Cl`, -4.14%.
To `O=C(O)CC(=O)OC[C@H]1O[C@@H](Oc2ccc3c(c2)OC[C@H]2c4cc5c(cc4O[C@@H]32)OCO5)[C@H](O)[C@@H](O)[C@@H]1O` belongs -3.56% [at 57.7 µM]; to `COc1cc(/C=C/C(=O)O[C@H]2[C@H](O)[C@@H](CO)O[C@@]2(CO)O[C@H]2O[C@H](CO)[C@@H](O)[C@H](O)[C@H]2O)ccc1O`, 2.08% [at 57.7 µM].
Turning to `CC1=C(C(=O)O)/C(=C\CO[C@@H]2O[C@H](CO)[C@@H](O)[C@H](O)[C@H]2O)C(OC(=O)/C=C/c2ccc(O)cc2)C1` (stereo partly drawn), the “activity change, negative = inhibition” value is -3.79% [at 57.7 µM].
As to `CC(c1ncncc1F)C(O)(Cn1cncn1)c1ccc(F)cc1F` (stereo not drawn), the “activity change, negative = inhibition” value was -8.29%.
Consider `C=C1C(=O)OC2C1CCC(=C)C1CC(OC(C)=O)C(=C)C12` (stereo not drawn), for which the “activity change, negative = inhibition” value was -6.76%.
To `CNC(=O)c1ccccc1Nc1nc(Nc2ccc3c(c2OC)CCC[C@@H](N2CCN(CCO)CC2)C3)ncc1Cl` belongs 0.33%.
Consider `CC(C)CCC[C@@H](C)[C@H]1CC[C@H]2[C@@H]3CC(=O)[C@H]4C[C@@H](O)CC[C@]4(C)[C@H]3CC[C@]12C`, for which the “activity change, negative = inhibition” value was -2.93%.
Take `COC(=O)C[C@H]1C(C)(C)[C@H](OC(C)=O)C2CC3=C4CC(=O)O[C@@H](c5ccoc5)[C@]4(C)CCC3[C@@]1(C)C2=O` (stereo partly drawn): the “activity change, negative = inhibition” value was -6.72% [at 57.7 µM].
Then `C/C=C1\[C@H](O[C@@H]2O[C@H](CO)[C@@H](O)[C@H](O)[C@H]2O)OC=C(C(=O)OC)[C@H]1CC(=O)O`, with 1.4% [at 57.7 µM].
Then `C=CC(=O)Nc1cccc(CN2C(=O)N(c3c(Cl)c(OC)cc(OC)c3Cl)Cc3cnc(NCCCCN(CC)CC)nc32)c1`, with 0.933%.
To `CC(=O)O[C@@H]1c2c3c(cc(O)c2C(=O)O[C@@H]1C)O[C@@]1(C)[C@@H](O)C[C@H]2C(C)(C)C(=O)C=C[C@]2(C)[C@@H]1C3` belongs 1.49% [at 57.7 µM]; to `C=C(C(=O)O)C1CC(O)C2(C)CCCC(=C)C2C1` (stereo not drawn), 3.78%.
